Assay outcomes from PubChem BioAssay.
In the library only some 1.3% were active in any assay of this set; here they are far more common.
AmpC no deterg = blocks E. coli AmpC beta-lactamase in detergent-free assay. P00811. AmpC nitrocefin hydrolysis, absorbance 480 nm, 0.0001% Triton. Potency, µM (titrated, usually from 57.1 µM), inactives show at the highest dose activity change, negative = inhibition, actives largely listed as inhibitors. hit rate 0.52% among 330,000. AID 485341;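 further: plate controls were no compound for no effect and no enzyme for full effect; nearly all actives have a fitted effect of over 20% in size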
Target sequence (P00811 whole entry, looked up): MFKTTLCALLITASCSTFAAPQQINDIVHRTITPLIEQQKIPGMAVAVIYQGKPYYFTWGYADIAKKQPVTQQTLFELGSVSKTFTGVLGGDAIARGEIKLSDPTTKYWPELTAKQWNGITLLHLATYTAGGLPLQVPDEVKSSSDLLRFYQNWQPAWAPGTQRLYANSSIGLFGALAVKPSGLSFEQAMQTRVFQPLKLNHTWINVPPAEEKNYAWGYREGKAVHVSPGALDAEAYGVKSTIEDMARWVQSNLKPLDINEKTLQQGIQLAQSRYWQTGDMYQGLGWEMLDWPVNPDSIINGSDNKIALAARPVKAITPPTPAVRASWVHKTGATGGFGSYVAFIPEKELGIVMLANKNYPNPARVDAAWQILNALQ
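20 mM phosphate pH 7.0 + 0.01% (detergent screen) or 0.0001% Triton X-100; 5.3 nM AmpC reagent; cpd preinc 15 min RT; nitrocefin (800 uM stock) to start; A480 q20 s × 4 min; Activity was normalised to no-enzyme and no-compound control wells.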
AmpC inh detg = AmpC beta-lactamase inhibition with detergent present; hit rate 0.041% among 370,000; P00811; AmpC hydrolysis of nitrocefin, absorbance 480 nm, 0.01% Triton; Potency, µM (highest dose often 114 µM), for inactives: at the highest dose activity change, negative = inhibition, hits mostly inhibitors;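 further: 0% = no-compound wells and -100% = no-enzyme wells; nearly all actives have a fitted effect of over 25% in size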
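20 mM phosphate pH 7.0 + 0.01% (detergent screen) or 0.0001% Triton X-100; 5.3 nM AmpC reagent; cpd preinc 15 min RT; nitrocefin (800 uM stock) to start; A480 q20 s × 4 min; Activity was normalised to no-enzyme and no-compound control wells.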
Vaccinia mCherry = vaccinia inhibition (mCherry reporter); AID 720579; Potency, µM (doses to about 36.5 µM), for inactives: at the top dose activity change, negative = inhibition, hits mostly inhibitors; hit rate 0.63% among 310,000; Vaccinia virus mCherry reporter infection, fluorescence; calls by dose curve; tested in A549 cells; further: on the % scale 0 is the no-effect control and ±100 the full control effect; nearly all actives have a fitted effect of over 35% in size
SARS PLpro yeast = blocks SARS-CoV papain-like protease in a yeast assay; Potency, µM (doses to about 32.9 µM), without a hit: at the top dose activity, positive = growth rescue, actives largely listed as activators; S. cerevisiae expressing SARS-CoV PLpro, growth rescue; AID 485353; hit rate 0.19% among 330,000; calls by dose curve; further: 0% is about no effect; nearly all actives have a fitted effect of over 55% in size
VACV Venus inh = vaccinia inhibition (Venus reporter). hit rate 0.46% among 330,000. Vaccinia virus Venus reporter expression, fluorescence. Potency, µM (highest dose often 36.5 µM), inactives show top-dose activity change, negative = inhibition, usual class: inhibitors; calls by dose curve; tested in A549 cells; further: on the % scale 0 is the no-effect control and ±100 the full control effect; nearly all actives have a fitted effect of over 30% in size
* hit, by the source's call; i = inactive; ? = inconclusive; . = no result shown; [ ] = dose if it differs, or a comment. Unless noted, the call rests on the fitted dose curve; in most records, active means well fitted curve in the direction sought with a large enough effect; inconclusive means small, poorly fitted or top-dose-only effect, or another doubt; inactive means no such curve, though single readings can be large; an effect the other way counts as inactive or inconclusive. Potency means the concentration at half of the fitted maximal effect.

SMILES | AmpC no deterg | AmpC inh detg | Vaccinia mCherry | SARS PLpro yeast | VACV Venus inh
CC(=O)OCC1=C(C(=O)O)N2C(=O)[C@@H](NC(=O)Cc3cccs3)[C@H]2SC1 | 8.9µM* | 7.1µM* | 2% | 4% | -2%
COc1cc(O)ccc1CN1CCc2nnc(C(C)NC(=O)c3cc(F)ccc3F)n2CC1 (configuration not stated) | . | . | i | . | -10%
Cc1cc(Br)c2[nH]c3c(c2c1)CCCC3=O | 12% | -7% | . | -8% | ?
CC1CCCN(c2ccc(C(=O)NCC3CCCO3)cn2)C1 (configuration not stated) | 0.2µM* | -2% | i | -3% | -12%
NS(=O)(=O)c1cccc(NC(=O)c2cc(-c3cccs3)nc3ccccc23)c1 | 18µM* | 10% | . | 1% | .
COc1ccccc1C(=O)Nc1ccc(OCc2cc(=O)n3cccc(C)c3n2)cc1 | . | 18% | -21% | . | -10%
COc1ccccc1C1CN(Cc2cnn(C)c2)Cc2ccccc2O1 (configuration not stated) | . | . | -9% | . | 0%
O=C(NCC1Cc2cccc(-c3cnccn3)c2O1)c1ccc2c(c1)OCCO2 (configuration not stated) | . | . | -14% | . | -8%
N#CCC(=N)N1CCN(c2ccccc2Cl)CC1 | 0.32µM* | 4% | . | -5% | -23%
Nc1ncnc2c1[nH]c(=S)n2C1OC(CO)C(O)C1O (configuration not stated) | . | . | 34% | . | 7%
COc1ccc(N2CCC(CNC(=O)Nc3cccc(OC)c3)C2)cc1 (configuration not stated) | 13µM* | 2% | -19% | 4% | -8%
O=C(N/N=C/c1cccs1)c1cccc(S(=O)(=O)Nc2ccc(Cl)cc2)c1 | 14µM* | -12% | ? | 0% | ?
Cc1ccccc1-n1c(-c2csc(C)c2C)n[nH]c1=S | 22µM* | ? | -27% | 23% | ?
CCc1ccc(S(=O)(=O)NCCc2csc(-c3cccnc3)n2)s1 | 35µM* | 3% | i | -13% | -24%
CCCSCCCNC(=O)CC1Oc2ccccc2NC1=O (configuration not stated) | -14% | ? | 2% | 0% | -4%
O=c1oc2ccccc2c2c1C1O[C@](c3ccsc3)(Cc3ccccc31)O2 | 4.5µM* | -11%[22.9 µM] | . | 1%[6.58 µM] | .
CCCCC(=O)Nc1sc2c(c1-c1nc3ccccc3s1)CCN(C(C)=O)C2 | 0.5µM* | ? | . | -6% | .
COc1cc(=O)n2c(c1C(=O)N(C)Cc1nonc1C)CCN(Cc1c(F)cccc1F)CC2 | . | . | -10% | . | -2%
COc1cc(CN2CCC3(CCC(CNC(=O)c4ccco4)O3)CC2)ccc1O (configuration not stated) | . | . | i | . | -5%
CCCCS(=O)(=O)/C=C\C1C2C=CC(C2)C1S(=O)(=O)CCCC (configuration not stated) | 16% | -14% | . | -2% | -8%
Cc1cc(C)n2nc(CC(=O)NC3CCCCCCC3)nc2n1 | -8% | -10% | . | -1% | .
COC(=O)c1cc(C(=O)N2CCN(c3cccc(C)c3C)CC2)cc([N+](=O)[O-])c1 | 48% | 2% | ? | -1% | -24%
CCCCn1c(N)c(N(CC(C)C)C(=O)CN2C(=O)NC3(CC(C)CC(C)(C)C3)C2=O)c(=O)[nH]c1=O (configuration not stated) | 35µM* | -10% | -2% | 3% | -13%
Cc1cccc(N=C2NN=C(c3ccccc3F)CS2)c1C | 13µM* | 0% | ? | 4% | 0%
Cc1ccc(OCC(=O)Nc2ccccc2C(=O)OCc2cc(=O)n3nc(C4CC4)sc3n2)cc1 | . | 13% | -23% | . | -23%
SMILES | AmpC no deterg | AmpC inh detg | Vaccinia mCherry | SARS PLpro yeast | VACV Venus inh
O=C(CCCCCn1c(=S)[nH]c2ccc(Br)cc2c1=O)NCC1CCCO1 (configuration not stated) | -41% | ? | . | 8% | .
Cc1nn(Cc2c(F)c(F)c(F)c(F)c2F)c(C)c1NC(=O)c1cccc(COc2ccccc2Cl)c1 | -5% | -10% | . | 1% | .
CCCCn1c(N)c(N(CC(C)C)C(=O)CN2C(=O)C3CCCCC3C2=O)c(=O)[nH]c1=O (configuration not stated) | -30% | ? | -14% | 4% | -3%
COc1ccccc1-c1nnc(NC(=O)c2ccc(S(=O)(=O)N(C)C)cc2)o1 | -26% | -12% | -25% | -1% | ?
CCc1ccc(Nc2nnc(SCC(=O)Nc3sccc3C(N)=O)s2)cc1 | 16µM* | 5% | -28% | -21% | -24%
CCCCNC(=O)COC(=O)c1c2c(nc3ccccc13)/C(=C/c1cccs1)CC2 | 25µM* | -5% | -13% | -19% | ?
COCC(=O)Nc1cc(Cl)ccc1C | -15% | -5% | -11% | -2% | 0%
COc1ccc(S(=O)(=O)N2CCCCC2)cc1NC(=O)c1ccc([N+](=O)[O-])o1 | -14% | 3% | i | 2% | -19%
COc1ccc(C(=O)NCCN2Cc3ccccc3OC(c3ccsc3)C2)c(OC)n1 (configuration not stated) | . | . | -8% | . | 10%
Cc1ccc(NC(=O)CSc2nc(=O)n(Cc3ccco3)c3c2CCC3)cc1F | . | 1% | -22% | . | -18%
Cc1ccc2c(c1)C(=O)C(=O)N2Cc1ccccc1 | -16% | . | -13% | 2% | -5%
COc1ccccc1NC(=O)c1sc2ncn(Cc3ccc(C)cc3)c(=O)c2c1C | 0.32µM* | -4% | i | -4% | -9%
Cc1c(C(=O)Nc2ccc(-c3nnc4n3CCCCC4)cc2)oc2c1ccc1ccccc12 | 162% | 0% | 14µM* | 3% | ?
CC[C@H](C)[C@H]1O[C@]2(C=C[C@@H]1C)C[C@@H]1C[C@@H](C/C=C(\C)[C@@H](O[C@H]3C[C@H](OC)[C@@H](O[C@H]4C[C@H](OC)[C@@H](O)[C@H](C)O4)[C@H](C)O3)[C@@H](C)/C=C/C=C3\CO[C@@H]4[C@H](O)C(C)=C[C@@H](C(=O)O1)[C@]34O)O2 | . | . | -21% | . | -14%
C1CCC(NC2=NCCO2)CC1 | . | . | -29% | . | ?
CC(C)(O)/C=C/C(=O)[C@](C)(O)C1[C@H](O)C[C@@]2(C)C3CC=C4C(C[C@H](O)[C@@H](O)C4(C)C)[C@]3(C)C(=O)C[C@]12C (some centres not stated) | 2% | . | ? | 2% | 1.6µM*
Cn1cnc([N+](=O)[O-])c1Sc1nc(N)nc2c1ncn2Cc1ccccc1 | . | . | 13µM* | . | ?
CCOC(=O)N(C)c1c(CC)nc2c(OCc3ccc(C(F)(F)F)cc3)cccn12 | . | . | 18% | . | -19%
CC(=NNC(=S)N1CC2CCC(CC2)C1)c1ccncn1 | . | . | 1.6µM* | . | 6.3µM*
Cc1cccc(NC(=O)CCc2ccc(N3C(N)=NC(N)=NC3(C)C)cc2)c1 | . | . | 5.6µM* | . | ?
COc1ccc(Nc2nc(N3CCCC3)nc3ccccc23)c(OC)c1 | 41% | -11% | ? | -4% | 11µM*
O=C(NCCc1ccccn1)C1CC12CCN(C(=O)c1ccc(F)cc1Cl)CC2 (configuration not stated) | . | . | -12% | . | 2%
COc1ccc(N=c2nc(-c3ccccc3)n(-c3ccc(C)cc3)s2)cc1 | . | . | 11µM* | . | ?
O=C(NCC1Cc2cc(-c3cncnc3)cc(Cl)c2O1)c1cccc(Cn2cccn2)c1 (configuration not stated) | . | . | -3% | . | -3%
O=C(Nc1ccc(N2CCN(C(=O)c3ccco3)CC2)c(Cl)c1)c1cc2ccccc2o1 | -8% | -1% | 11µM* | -13% | 16µM*
